According to PubChem BioAssay (NCI):
The panel holds about 79,000 compounds, 15% with a hit somewhere; the sample as a whole holds those more often. Cut-off read from the data, not from the text of the source: active = growth inhibition above about 70%; inactive = the rest.

Experiments:
[1] = NCI Yeast Anticancer Drug Screen. Data for the rad50 strain (AID 155);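 note: 0% = growth of vehicle-only cultures of the same strain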; conditions: S. cerevisiae rad50 strain growth inhibition; at 50.0 µM; active compounds read high
Method in brief: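 Relative growth inhibition (compound vs vehicle) was measured in yeast with a defined repair-gene alteration.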

[2] = NCI Yeast Anticancer Drug Screen. Data for the mec2-1 strain (AID 157); conditions: S. cerevisiae mec2-1 strain, at 50.0 µM, active compounds read high
Method in brief: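 Vehicle-treated cultures served as reference for growth inhibition of compound-exposed mec2-1 yeast.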

[3] = NCI Yeast Anticancer Drug Screen. Data for the sgs1 mgt1 strain (AID 161);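 note: 0% = growth of cultures given vehicle only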; conditions: S. cerevisiae sgs1 mgt1 strain, at 50.0 µM, active compounds read high
Method in brief: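 Mutant yeast exposed to compound; growth scored against vehicle-only wells.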

[4] = NCI Yeast Anticancer Drug Screen. Data for the cln2 rad14 strain (AID 165);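 note: 0% = growth equal to vehicle treated cultures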; conditions: S. cerevisiae cln2 rad14 strain, at 50.0 µM, active compounds read high
Method in brief: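 Each compound was tested on cln2 rad14 yeast. Inhibition of growth was calculated against vehicle-exposed controls.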

[5] = NCI Yeast Anticancer Drug Screen. Data for the bub3 strain (AID 167); conditions: S. cerevisiae bub3 mutant strain, at 50.0 µM, active compounds read high
Method in brief: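 Screening used yeast with an engineered genetic alteration affecting cell cycle control. Compound-exposed cultures were compared with vehicle cultures, and reduced growth was taken as inhibition.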

[6] = NCI Yeast Anticancer Drug Screen. Data for the mlh1 rad18 strain (AID 175); conditions: S. cerevisiae mlh1 rad18 strain growth inhibition; at 50.0 µM; active compounds read high
Method in brief: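 Vehicle-treated cultures served as the reference for growth inhibition in a yeast strain carrying DNA damage repair alterations exposed to each compound.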

Measured: growth inhibition

Cc1cccc[n+]1CC(=O)c1ccccc1
inactive: [1] 17.2% | [2] 31.2% | [3] 34.5% | [4] -3.65% | [5] 18.6% | [6] 20.9%

O=C(Cc1ccccc1)NN1C(=O)C(Cl)C1c1ccc(O)cc1 (stereo not given)
inactive: [1] -27.9% | [2] -16.4% | [3] -11.2% | [4] 3.7% | [5] -29.4% | [6] 3.4%

Cc1cc2cc3oc(C)cc3cc2o1
inactive: [1] 6.3% | [2] -6.45% | [3] -7.8% | [4] -45.6% | [5] -0.8% | [6] 3.25%

Brc1ccc(CN(Cc2ccccc2)Cc2ccccc2)cc1
inactive: [1] -13.3% | [2] -8.3% | [3] 1.55% | [4] -10.4% | [5] 10.7% | [6] 4.75%

CSc1ccc(C(=NO)c2ccc(SC)cc2)cc1
inactive: [1] -11.4% | [2] 17.8% | [3] -1.3% | [4] -0.85% | [5] -8.5% | [6] -11.7%

CC[n+]1c(C)sc2cc(Cl)c(-c3ccccc3)cc21
inactive: [1] 23.4% | [2] 17.2% | [3] 30.4% | [4] -6.25% | [5] -3.25% | [6] 34.1%

O=C1O[C@@H](c2ccccc2)C[C@@H]1CN1CCOCC1
inactive: [1] 24.4% | [2] 13.7% | [3] 22.7% | [4] 26.1% | [5] 3.15% | [6] 15.1%

COc1cc(/C=C(\C#N)C(N)=O)cc(Br)c1O
inactive: [1] -13.5% | [2] -24% | [3] 15.9% | [4] 8.65% | [5] 7.45% | [6] -7.35%

COc1ccc(OC)c(NCc2ccccc2)c1
inactive: [1] -8.6% | [2] -2.5% | [3] -13.9% | [4] -88.5% | [5] -0.4% | [6] 3.65%

Nc1c(I)cc([N+](=O)[O-])cc1I
inactive: [1] 32.8% | [2] 2.6% | [3] 18% | [4] -16.4% | [5] 25.9% | [6] 19.9%

CC1COC2(CCCCC2)O1 (stereo not given)
inactive: [1] -25.2% | [2] -3.45% | [3] -44.1% | [4] -37% | [5] -14.8% | [6] -26.1%

COC(=O)c1cc2c(o1)Sc1ccccc1NC2=O
inactive: [1] -4.3% | [2] -29.9% | [3] -12.6% | [4] 3.65% | [5] -8.55% | [6] 10.7%

COC(=O)C(O)C(O)C(O)C(O)C(O)CO (stereo not given)
inactive: [1] -1.4% | [2] -12.1% | [3] 0.25% | [4] -45.4% | [5] -8.6% | [6] -5.3%

O=C1C(C2CCCCC2)=C2OCC3COC2(O3)c2ccccc21 (stereo not given)
inactive: [1] -8.75% | [2] -16.6% | [3] -20.1% | [4] -10.1% | [5] -14.6% | [6] -30.7%

S=C(NCN1CCCCC1)NCN1CCCCC1
inactive: [1] 9.55% | [2] 9.1% | [3] 4.95% | [4] -50.1% | [5] 23.8% | [6] 33.5%

O=C(Nc1cccc(Cl)c1Cl)Oc1cccc2ccccc12
inactive: [1] 21.4% | [2] 5.15% | [3] 12.4% | [4] 8.65% | [5] 24.5% | [6] 16.4%

Cc1ccc(S(=O)(=O)Nn2nnnc2N)cc1
inactive: [1] -7.85% | [2] 11.7% | [3] -7.6% | [4] -4.4% | [5] -4.65% | [6] 7.25%

O=C1c2ccccc2C(C2c3ccccc3C(=O)c3cc(Br)ccc32)c2ccc(Br)cc21 (stereo not given)
inactive: [1] 4.25% | [2] -35.1% | [3] -9.5% | [4] -48.9% | [5] -14.1% | [6] -18.2%

CC(=O)OCC1OC(n2c(C)cc(C)c(C#N)c2=S)C(OC(C)=O)C(OC(C)=O)C1OC(C)=O (stereo not given)
inactive: [1] 21.2% | [2] 16.6% | [3] -5.35% | [4] -14.9% | [5] -6.05% | [6] 32.4%

CC(=O)Nc1ccc(/C=C2\CCOC2=O)cc1[N+](=O)[O-]
inactive: [1] 6.8% | [2] 8.2% | [3] 7.15% | [4] 57.5% | [5] 8% | [6] 3.6%

CCC1(CC)C(=O)N(C(=O)c2cc(OC)c(OC)c(OC)c2)N(C(=O)c2cc(OC)c(OC)c(OC)c2)C1=O
inactive: [1] 13.2% | [2] -0.1% | [3] -2.2% | [4] -11% | [5] 6.75% | [6] 14.8%

COc1ccc(/C=N/SC(c2ccccc2)(c2ccccc2)c2ccccc2)cc1
inactive: [1] 28.6% | [2] 6% | [3] 13.2% | [4] 13.4% | [5] 0.2% | [6] -4.4%

CSc1nc(NCc2ccc(Cl)cc2)c2[nH]c(C)nc2n1
inactive: [1] 7.7% | [2] -13.6% | [3] 18.4% | [4] -3% | [5] 20.1% | [6] 6.45%

O=C1[C@H]2ON(c3ccccc3)C(c3ccc(Cl)cc3)[C@H]2C(=O)N1c1ccc(Cc2ccc(N3C(=O)[C@@H]4ON(c5ccccc5)C(c5ccc(Cl)cc5)[C@@H]4C3=O)cc2)cc1 (stereo not given in full)
inactive: [1] 1.75% | [2] 8.6% | [3] 0.2% | [4] 26.4% | [5] 21.4% | [6] 7.6%

Cc1c(C(=O)CC(=O)C(=O)Nc2ccc(Cl)cc2)[n+](=O)c2ccccc2n1[O-]
inactive: [1] 9.9% | [2] -2.25% | [3] 0.65% | [4] 19.4% | [5] 8.35% | [6] -0.3%

O=C(On1nnc2ccccc2c1=O)c1ccccc1
inactive: [1] 29.7% | [2] 20.4% | [3] 22.8% | [4] -7.25% | [5] -3.25% | [6] 12.8%

O=C(NC(c1ccccc1)C(O)c1ccccc1)C(Cl)Cl (stereo not given)
inactive: [1] -5.45% | [2] -14.8% | [3] -1.95% | [4] -4.65% | [5] -0.75% | [6] 2.65%

O=[N+]([O-])c1ccc(OCc2ccc(CBr)cc2)c(Cl)c1
inactive: [1] 4.1% | [2] 29.6% | [3] 15.4% | [4] -13.7% | [5] 16% | [6] 22.5%

Cc1cccc(C)c1NC(=O)Nc1cccc(C(F)(F)F)c1
inactive: [1] -16.4% | [2] -29.4% | [3] -14.7% | [4] -22.4% | [5] -8.25% | [6] -17.8%

Nc1ccc(S(=O)(=O)Nc2nc(CN3CCCCC3)cs2)cc1
inactive: [1] 7.25% | [2] -2.5% | [3] 3.3% | [4] -38.5% | [5] -1.4% | [6] -7.85%

NNc1nc2ccc([N+](=O)[O-])cc2s1
inactive: [1] 13.7% | [2] -8.55% | [3] -1% | [4] -22% | [5] -9.75% | [6] 22.2%

Cc1c(O)c2ccccc2n(C)c1=O
inactive: [1] -9.45% | [2] -12.4% | [3] -15.7% | [4] -6.1% | [5] 3.85% | [6] -6.8%

Cc1cc(N=C2C=C(Nc3cc(C)on3)C(=O)c3ccccc32)no1
inactive: [1] -8.9% | [2] -1.25% | [3] -21.4% | [4] 1.05% | [5] -14.7% | [6] 6.05%

CCCCCCc1cc(C(=O)N/N=C/c2ccccc2O)c2ccccc2n1
inactive: [1] -35.2% | [2] -8.1% | [3] 16% | [4] -13.2% | [5] 67.6% | [6] -2.95%

C[n+]1ccccc1/C=C/C=C/c1ccccc1
inactive: [1] 0.45% | [2] -13.1% | [3] 1.4% | [4] -17.3% | [5] -6.1% | [6] 1.9%

CCOC(=O)C(Br)(C(=O)OCC)C(C)C
inactive: [1] 3.75% | [2] -0.8% | [3] -16.8% | [4] -16% | [5] 10.8% | [6] 9.1%

O=C(Nc1ccc(Cl)cc1)c1ccc(Cl)c(Cl)c1
inactive: [1] -1.6% | [2] 14.8% | [3] 7.1% | [4] -8.6% | [5] 11.8% | [6] -9.6%

OC1c2ccccc2OC2(N3CCCC3)CCCCC12 (stereo not given)
inactive: [1] -5.6% | [2] -29.9% | [3] -13.2% | [4] -15.7% | [5] -26.4% | [6] 1.2%

CN(NC(=O)c1cccs1)C1=NCCN1
inactive: [1] -25.9% | [2] -23.2% | [3] -24.9% | [4] 7.25% | [5] 18.4% | [6] -7.7%

O=C(O)C(=O)O.[Co+3].[NH-]C(Cc1ccccc1)C(=O)[O-].[NH-]CCN(CC[NH-])CC[NH-] (stereo not given)
inactive: [1] 28.2% | [2] 15.8% | [3] 8.8% | [4] 22.6% | [5] 2.7% | [6] 25.6%
